Compounds without any hit were thinned out: in the full panel of roughly 79,000, 15% have a hit. Cut-off read from the data, not from the text of the source: active = growth inhibition above about 70%; inactive = the rest. Where a SMILES comes first, the peptide text is derived from it. The star is where a group is joined. Trt = c1ccc(C(c2ccccc2)(c2ccccc2)*)cc1; Benzhydryl = c1ccc(C(c2ccccc2)*)cc1; Cbz = O=C(OCc1ccccc1)*
Columns and labels:
[1] = NCI Yeast Anticancer Drug Screen. Data for the rad50 strain (AID 155);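 note: 0% = growth of vehicle-only cultures of the same strain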; conditions: S. cerevisiae rad50 strain growth inhibition; at 50.0 µM; active compounds read high
Method in brief: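 Growth of the mutant yeast was measured after compound exposure and referenced to vehicle-treated cultures.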

[2] = NCI Yeast Anticancer Drug Screen. Data for the mec2-1 strain (AID 157); conditions: S. cerevisiae mec2-1 strain, at 50.0 µM, active compounds read high
Method in brief: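 Yeast mec2-1 mutant treated with compound. Readout: growth inhibition vs vehicle controls.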

[3] = NCI Yeast Anticancer Drug Screen. Data for the sgs1 mgt1 strain (AID 161);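 note: 0% = growth of cultures given vehicle only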; conditions: S. cerevisiae sgs1 mgt1 strain, at 50.0 µM, active compounds read high
Method in brief: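 Mutant yeast exposed to compound; growth scored against vehicle-only wells.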

[4] = NCI Yeast Anticancer Drug Screen. Data for the cln2 rad14 strain (AID 165);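 note: 0% = growth equal to vehicle treated cultures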; conditions: S. cerevisiae cln2 rad14 strain, at 50.0 µM, active compounds read high
Method in brief: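 cln2 rad14 yeast strain; compound exposure; growth inhibition read vs vehicle controls.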

[5] = NCI Yeast Anticancer Drug Screen. Data for the bub3 strain (AID 167); conditions: S. cerevisiae bub3 mutant strain, at 50.0 µM, active compounds read high
Method in brief: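 Whole-cell yeast assay. The mutant strain was incubated with compounds, and growth inhibition was determined by comparison with vehicle-treated cells.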

[6] = NCI Yeast Anticancer Drug Screen. Data for the mlh1 rad18 strain (AID 175); conditions: S. cerevisiae mlh1 rad18 strain growth inhibition; at 50.0 µM; active compounds read high
Method in brief: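 Yeast w/ defined DNA-repair lesions; compound exposure; growth vs vehicle controls → % inhibition.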

Measured: growth inhibition

O=C(CCCCCCCCC(=O)c1ccc2ccccc2c1O)c1ccc2ccccc2c1O
inactive: [1] -24.4% | [2] -22.1% | [3] -12.8% | [4] 15% | [5] -10.4% | [6] -11.8%

CCOC(=O)C(=[N+]=[N-])C(=O)CN1C(=O)C2CC(C)=C(C)CC2C1O (stereo not given)
inactive: [1] -18.8% | [2] 1.15% | [3] -4.45% | [4] 1.85% | [5] -10.8% | [6] 16.9%

CC(=O)Nc1ccc2nc(/C=C/c3ccc(N(C)C)cc3)c(=O)oc2c1
inactive: [1] 38.5% | [2] 18.6% | [3] 25.5% | [4] 16.7% | [5] 20.1% | [6] 29.9%

O=c1[nH]cccc1O
inactive: [1] 5.2% | [2] 5.5% | [3] -17% | [4] 10.4% | [5] -8.8% | [6] 7.25%

O=Cc1c(CO)cc(O)c(O)c1O
inactive: [1] -12.4% | [2] -0.1% | [3] 16.1% | [4] -30.6% | [5] 2.9% | [6] 6.55%

CC(=O)COc1ccccc1-c1ccccc1
inactive: [1] 5.4% | [2] 8.55% | [3] 4.9% | [4] -34.8% | [5] 8.6% | [6] -14.7%

Cc1ccc(N=Nc2c(N)nc(N)[nH]c2=O)c(C)c1
inactive: [1] 14.9% | [2] -4.8% | [3] -11.9% | [4] 9.6% | [5] 15.7% | [6] 19.8%

O=C(Nc1ccc(Cl)cc1)C(=O)C1=C(O)c2ccccc2OC1
inactive: [1] 16.9% | [2] -5.95% | [3] -12.3% | [4] 11.4% | [5] -4.95% | [6] 9.15%

CC1=Nc2cc(C)c(C)cc2N2C1=CC1=C(C(=O)c3cc4ccccc4cc3C1=O)C2C (stereo not given)
inactive: [1] 16% | [2] 9.8% | [3] 16.2% | [4] 23.1% | [5] -3.85% | [6] 23.6%

CC(C)OC(=S)SCC(=O)c1ccc(-c2ccccc2)cc1
inactive: [1] 1.7% | [2] 17.5% | [3] 21.3% | [4] -2.45% | [5] 30.9% | [6] 8.75%

Cc1cn(C2CC(OS(C)(=O)=O)C(COC(c3ccccc3)(c3ccccc3)c3ccccc3)O2)c(=O)[nH]c1=O (stereo not given)
inactive: [1] 30.9% | [2] 1.95% | [3] 16.6% | [4] -15.2% | [5] -0.9% | [6] 15.3%

Oc1cc(CN2CCOCCOCCOCCOCC2)c(O)cc1CN1CCOCCOCCOCCOCC1
inactive: [1] 7.85% | [2] -11.8% | [3] 8.9% | [4] -49.1% | [5] -8.3% | [6] -14.1%

CSc1nc(NC(=O)O)c(N(C(C)=O)C(=O)O)c(=O)n1C
inactive: [1] -15.3% | [2] 0.6% | [3] 4.55% | [4] 19.7% | [5] -9.35% | [6] -13.5%

N#CC1CCCCC(=O)N1 (stereo not given)
inactive: [1] 3.55% | [2] 2.2% | [3] -2.05% | [4] -3.6% | [5] -1.2% | [6] -1.55%

COc1ccc2c(c1)CN(Cc1ccccc1)CO2
inactive: [1] 3.85% | [2] -3.4% | [3] 6% | [4] -17.4% | [5] 13% | [6] 11.7%

N#Cc1c(F)c(F)c(Oc2c(F)c(F)c(F)c(F)c2F)c(F)c1Oc1c(F)c(F)c(F)c(F)c1F
inactive: [1] -1.1% | [2] 11% | [3] -11.8% | [4] 9% | [5] -0.3% | [6] 5.8%

CC1(C)OC2C(C(=O)O)OC(n3cnc4c(N)ncnc43)C2O1 (stereo not given)
inactive: [1] -3.35% | [2] -12.2% | [3] -9.7% | [4] -2.05% | [5] -21.6% | [6] -0.7%

COC(=O)C(Cc1ccccc1)NC(=O)C(Cc1ccccc1)NC(=O)CNC(=O)C(CSC(c1ccccc1)c1ccccc1)NC(=O)C(CSC(c1ccccc1)(c1ccccc1)c1ccccc1)NC(=O)OCc1ccccc1 (stereo not given) (Cbz-C(Trt)C(Benzhydryl)GFF-OMe; configuration not given here)
inactive: [1] -5.55% | [2] 25.4% | [3] 19% | [4] -14.9% | [5] -9.8% | [6] 28.1%

C=CCNC(=S)/N=C/c1c(C(=O)OCC)[nH]n(-c2ccccc2)c1=O
inactive: [1] -27.8% | [2] -19.5% | [3] -44.8% | [4] -32.8% | [5] -26% | [6] -54.6%

O=C(NNC(=O)C(F)(F)F)C(F)(F)F
inactive: [1] 0.55% | [2] -3.4% | [3] -5.1% | [4] -10% | [5] -12.8% | [6] -2%

Source: PubChem BioAssay (NCI)
